# Compounds with a hit are over-represented: about 0.54% of the library has one in this group of screens.
# Akt phos inh – inhibitors of Akt phosphorylation; actives 0.32% (n = 360,000); Neuro2A IGF-stimulated pAkt S473 HTRF, 20 min; stronger effect = lower value; AID 651550; activity change, % for hits at 50 µM; in the data active = activity change below about -80%; inconclusive = mostly about -51% to -80%; also: % is scaled to controls: 0 for no effect and ±100 for the full control effect
#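 Neuro2A cells (4,500/well, DMEM with 0.5% FBS) were treated with compound at a single 50 µM final concentration, stimulated with 6 nM IGF for 20 min at 37 °C, and lysed. Phospho-Akt Ser473 was read by HTRF as 665/615 ratio ×10^4.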
# MLL CXXC-DNA inh – blocks binding of human MLL CXXC domain to DNA. Potency, µM (titrated, usually from 115 µM), inactives show top-dose activity change, negative = inhibition, actives largely listed as inhibitors. MLL-CXXC / FITC-HOXA9 DNA fluorescence polarization. AID 2662. actives 0.037% (n = 290,000); active = well fitted inhibition curve with a large enough effect in the polarisation, with a control signal flat, not every such curve was filed as active; inconclusive = small, poorly fitted or top-dose-only effect, or effect the other way, or a change in a side signal; inactive = no such curve, though single readings can be large or run the other way; the % refers to the polarisation; also: potency is read from the fitted curve at half-maximal effect
#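 Purified MLL-CXXC (added from a 7 uM solution) was preincubated 5 min at ambient with pinned compounds in 50 mM Tris-HCl pH 7.5, 50 mM NaCl, 1 mM DTT, 0.05% BSA. Fluorescein-labeled HOX-A9 DNA (50 nM solution) followed, 30 min, then polarization read.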
# Menin MLL FP FL – displaces fluorescein MLL peptide from human menin; 290,000 tested, under 10 active; Fluorescence polarization, fluorescein-MLL peptide displacement from menin; FP activity change, % at 61.4 µM; active = well fitted curve in the direction sought with a large enough effect in the polarisation, not every such curve was filed as active; inconclusive = small, poorly fitted or top-dose-only effect, or effect the other way, or a change in a side signal; inactive = no such curve, though single readings can be large or run the other way; the % refers to the polarisation; also: % of control where 0% means no effect
# Menin MLL FP TR – inhibitors of human menin-MLL interaction, mutant MLL peptide | O00255 | Menin + Texas Red MLL mutant peptide, fluorescence polarization | Potency, µM (highest dose often 61.6 µM), inactives show at the top dose FP activity change, negative = inhibition, hits mostly inhibitors | actives 0.23% (n = 270,000) | AID 1768; active = well fitted inhibition curve with a large enough effect in the polarisation, with a control signal flat, not every such curve was filed as active; inconclusive = small, poorly fitted or top-dose-only effect, or effect the other way, or a change in a side signal; inactive = no such curve, though single readings can be large or run the other way; the % refers to the polarisation; also: potency is read from the fitted curve at half-maximal effect; % of control where 0% means no effect
# LDHA inh – inhibitors of human lactate dehydrogenase A | P00338 | purified LDHA, NADH/diaphorase-resazurin fluorescence; stronger effect = lower value | activity change, % (values are at about 110 or 230 µM) | actives 0.15% (n = 480,000); in the data active = activity change below about -30%; inconclusive = mostly about -25% to -30%;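 also: plate controls were DMSO wells for no effect and wells without enzyme for full effect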
#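 Enzyme activity of human lactate dehydrogenase 5 (2 nM; 0.06 mM NADH, 0.2 mM pyruvate, 5 min, RT) is measured via a resazurin/diaphorase fluorescence readout of residual NADH.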
# IDH1 R132H inh – blocks human mutant IDH1 R132H enzyme; actives 0.093% (n = 390,000); IDH1-R132H enzyme, NADPH consumption, diaphorase/resazurin fluorescence; Potency, µM (highest dose often 76.6 µM), inactives show at the highest dose activity change, negative = inhibition, usual class: inhibitors; also: potency is read from the fitted curve at half-maximal effect; % is scaled to controls: 0 for no effect and ±100 for the full control effect; nearly all actives have a fitted effect of over 65% in size
# Target sequence (O75874 whole entry R132H, stated change not applied): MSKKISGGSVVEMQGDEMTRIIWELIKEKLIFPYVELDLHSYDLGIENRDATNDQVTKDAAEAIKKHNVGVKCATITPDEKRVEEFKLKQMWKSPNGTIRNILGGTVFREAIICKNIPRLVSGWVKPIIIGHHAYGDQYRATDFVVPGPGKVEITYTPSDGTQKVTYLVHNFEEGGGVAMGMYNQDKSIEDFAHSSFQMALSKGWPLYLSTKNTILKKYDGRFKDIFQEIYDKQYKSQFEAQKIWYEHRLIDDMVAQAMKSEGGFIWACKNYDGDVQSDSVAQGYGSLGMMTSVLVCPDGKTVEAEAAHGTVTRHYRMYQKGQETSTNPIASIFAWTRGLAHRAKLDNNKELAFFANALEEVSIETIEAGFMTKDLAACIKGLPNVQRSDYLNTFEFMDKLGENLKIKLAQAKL
#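 IDH1-R132H (0.5 ug/mL dispensed) in pH 7.5 Tris buffer was preincubated 30 min with compound, then given a substrate mix of 0.016 mM NADPH and 2 mM alpha-KG for 80 min at room temperature; remaining NADPH was read by diaphorase/resazurin fluorescence.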
# Resorufin autofl – interferes with resorufin fluorescence in IDH1 counter-screen. shares compounds with IDH1 R132H inh. Resorufin detection reagent fluorescence interference, cell-free. inhibition of signal, % at 51.2 µM. 750 tested, under 10 active;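 also: 0% = wells with normal resorufin and full inhibition = wells lacking resorufin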
# WT IDH1 inh – wild-type IDH1 (human) inhibition counterscreen; actives 9% (n = 750); AID 623995; WT IDH1 enzyme, NADPH diaphorase/resazurin fluorescence; shares compounds with IDH1 R132H inh; Potency, µM (doses to about 115 µM), for inactives: at the highest dose activity change, negative = inhibition, usual class: inhibitors;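 also: potency is read from the fitted curve at half-maximal effect; 0% = full WT IDH1 enzyme control and full inhibition = no enzyme wells; nearly all actives have a fitted effect of over 55% in size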
# Target sequence (O75874 whole entry, looked up): as the sequence (O75874 whole entry R132H, stated change not applied) above, with H132R counted along it
# mIDH1 confirm – inhibits human mutant IDH1 enzyme in cherrypick confirmation; shares compounds with IDH1 R132H inh; Potency, µM (doses to about 76.6 µM), for inactives: at the highest dose activity change, negative = inhibition, most hits filed as inhibitors; IDH1 R132H enzyme, NADPH diaphorase/resazurin fluorescence; actives 83% (n = 750); also: potency is read from the fitted curve at half-maximal effect; nearly all actives have a fitted effect of over 50% in size
# * marks the source's active call; other numbers are inactive results; i = inactive; ? = inconclusive; · = not tested or not shown; ! = repeats disagree. Unless noted, calls follow the shape of the dose curve; as a rule, active = well fitted curve in the direction sought with a large enough effect; inconclusive = small, poorly fitted or top-dose-only effect, or another doubt; inactive = no such curve, though single readings can be large; an effect the other way counts as inactive or inconclusive.
SMILES,Akt phos inh,MLL CXXC-DNA inh,Menin MLL FP FL,Menin MLL FP TR,LDHA inh,IDH1 R132H inh,Resorufin autofl,WT IDH1 inh,mIDH1 confirm
Cc1cc(C(C)(C)C)oc1C(=O)N1CCN(C(=O)c2oc(C(C)(C)C)cc2C)CC1,i,-8%,0,0%,0,40µM*,-13,?,14µM*
O=C(O)c1ccc2[nH]ccc2c1,·,·,·,·,-6,·,·,·,·
COc1ccc(C(=O)/C(=C/c2ccc(C)cc2C)c2nc3ccccc3[nH]2)cc1,·,·,·,·,9,·,·,·,·
CSC1=C(C#N)C(c2ccccc2C)C(C#N)=C(N)N1 (configuration not stated),i,1%,5,-7%,-36*,?,6,116%,45µM*
Cc1c(Cl)cccc1NC(=O)CC(C)(C(=O)O)c1ccccc1 (configuration not stated),·,·,·,·,-4,·,·,·,·
CCOC(=O)C1=C(c2ccccc2)NC(=O)NC1c1cc(Br)c(O)c(OC)c1 (configuration not stated),i,-4%,0,33%,-1,-13%,·,·,·
O=C(NCC1COc2ccccc2O1)c1c[nH]c2ccc(S(=O)(=O)N3CCOCC3)cc2c1=O (configuration not stated),i,3%,3,?,1,?,-13,-21%,1%
Cc1ccc(CN2CCSc3ccc(C(=O)N4CCN(c5ncccn5)CC4)cc32)cc1,i,0%,1,-21%,-7,?,6,3%,16µM*
Cc1occc1-c1nnc(SCC(=O)c2c[nH]c(C(=O)N3CCCC3)c2)n1-c1ccccc1,·,·,·,·,-4,·,·,·,·
O=C1c2[nH]nc(-c3ccccc3O)c2C(c2cccc(Cl)c2)N1CC1CCCO1 (configuration not stated),i,13%,1,7%,4,?,10,0%,40µM*
COc1ccc(N(C(=O)c2ccco2)C(C(=O)NC2CCCCC2)c2ccccc2)cc1 (configuration not stated),i,·,·,·,-2,?,-10,-20%,20µM*
Cc1ccc(C(C(=O)NC2CCCCC2)N(C(=O)Cc2c[nH]c3ccccc23)c2ccccc2)o1 (configuration not stated),i,-1%,2,·,12,?,-9,-12%,7.1µM*
CCOc1ccccc1N(C(=O)c1snc(C(N)=O)c1N)C(CC)C(=O)NC1CCCC1 (configuration not stated),i,4%,-2,-25%,0,26%,·,·,·
CCOC(=O)C1=C(O)/C(=C/c2ccc(OCC(=O)O)c(OCC)c2)SC1=Nc1ccc(OC)cc1,i,1%,3,0%,-3,46µM*,8,50µM*,?
CC(C)c1ccc(S(=O)(=O)N2CCN(CCC(=O)Nc3ccc(N(C)C)cc3)CC2)cc1,i,6%,1,-27%,4,46µM*,-1,-1%,22µM*
COc1ccccc1C1CC(c2ccc(Br)cc2)=NN1C(=O)c1cccnc1 (configuration not stated),i,26%,16,?,0,46µM*,0,-5%,22µM*
CCOc1ccc(C2CC(=O)Nc3c(-c4ccc(C)cc4)csc32)cc1OCC (configuration not stated),·,·,·,·,8,·,·,·,·
CC1=C(C(=O)Nc2ccc(F)c(F)c2)C(c2ccc(F)cc2)NC(=S)N1 (configuration not stated),·,·,·,·,-1,·,·,·,·
CCCCN1C(=O)c2[nH]nc(-c3ccccc3O)c2C1c1cc(Br)c(O)c(OC)c1 (configuration not stated),·,·,·,·,4,28µM*,1,40µM*,8.9µM*
COCCNC(=O)CS(=O)(=O)Cc1nc(-c2cccc(Cl)c2)oc1C,·,·,·,·,-12,·,·,·,·
O=C(CN1CCN(c2ccc(F)cc2)CC1)NCC1CCCO1 (configuration not stated),i,3%,-1,-5%,2,9%,·,·,·
O=C1CC(=O)CC(c2cc(F)cc(F)c2)C1,·,·,·,·,8,·,·,·,·
CC(C)(C)c1c(Cl)c(O)c(-c2ccccc2)c(=O)n1-c1ccccc1,i,11%,-3,13%,-9,46µM*,-3,?,?
CSc1ccc(CN2CCN(C/C=C/c3ccccc3)CC2)cc1,·,·,·,·,-2,·,·,·,·
COc1cccc(C(C(=O)NC2CCCCC2)N(C(=O)c2ccco2)c2ccccc2OC)c1 (configuration not stated),i,-3%,·,·,1,?,-4,-5%,?
SMILES,Akt phos inh,MLL CXXC-DNA inh,Menin MLL FP FL,Menin MLL FP TR,LDHA inh,IDH1 R132H inh,Resorufin autofl,WT IDH1 inh,mIDH1 confirm
CCN(C(=O)CCS(=O)(=O)c1ccc(Br)cc1)c1ccc2c(c1)OCO2,-108%*,12%,1,?,2,3%,·,·,·
CCCC(C)N(C)CC(=O)NC(=O)NCCc1cccs1 (configuration not stated),·,·,·,·,-5,·,·,·,·
COc1cccc2cc(-c3cc(=O)oc4cc(C)c(OS(C)(=O)=O)cc34)oc12,·,·,·,·,9,·,·,·,·
NNC(=O)CN1C(c2ccc(Cl)cc2)=Nc2ccc(Br)cc2C1c1ccccc1 (configuration not stated),i,?,1,2%,-4,?,-13,?,-13%
CC(=O)N1CCc2c(sc3c2c(=O)n(CCc2ccccc2)c(=O)n3Cc2ccccc2C)C1,·,·,·,·,0,13µM*,-11,1%,11µM*
COc1ccc(-c2csc3nc(C)nc(N4CCCCC4)c23)cc1OC,i,-1%,0,?,4,?,-7,4%,32µM*
O=C(NCc1cccn1Cc1ccccc1F)Nc1ccc(F)cc1,·,·,·,·,0,·,·,·,·

# High-throughput results as filed in PubChem.
